High-throughput results: PubChem BioAssay, SRMLSC
An excerpt weighted towards active compounds, which were near 6.3% of everything screened.
Abs 340nm: compounds absorbing at 340 nm. compound absorbance at 340 nm, fold over control. fold change at 10 µM. 65,000 tested, under 10 active. AID 708;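 active means at 10 µM dose, initial 340 nm absorbance at least 2 fold that of control wells; inactive means change under 2 fold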;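 further: initial absorbance extrapolated from kinetic A340 decline of NADH oxidation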
DPM-DC inhibit: blocks S. pneumoniae diphosphomevalonate decarboxylase; purified DPM-DC, PK/LDH coupled NADH fluorescence; calls only at 10 µM; actives 0.49% (n = 65,000); AID 556;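 active means the 320 compounds with the highest percent inhibition in the single-dose primary screen, excluding strongly autofluorescent ones, cut at about 32% in these data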;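 further: kinetic rate of NADH fluorescence loss reporting ADP formed by the decarboxylase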
Autofluor 339: intrinsic fluorescence of library compounds, ex339/em460 – biochemical, MLSMR library, data from DPM-DC assay, artefact control, profiling panel. compound autofluorescence, ex339/em460 nm, NADH buffer; active compounds read high; 1 = no-compound wells, NADH background. fluorescence fold increase at 10 µM. actives 5.5% (n = 65,000). AID 709;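 active means at 10 µM, mean starting fluorescence two-fold or more over control wells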;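 further: signal is the first read of a kinetic run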
PMK inhibit: S. pneumoniae PMK inhibition; purified PMK, PK/LDH-coupled NADH absorbance 340 nm; inhibition, % at 10 µM; actives 0.49% (n = 65,000); AID 539;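 active means top-ranked compounds by inhibition in the single 10 µM screen, taking a fixed number of the strongest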;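 further: 0% = full reaction with DMSO carrier and 100% = background rate without enzyme reaction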
MK inhibit: blocks S. pneumoniae mevalonate kinase. actives 0.48% (n = 65,000). inhibition, % at 10 µM. purified MK, PK/LDH-coupled NADH absorbance 340 nm. AID 555;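 active means ranked among the strongest by inhibition in the single 10 µM screen, a fixed top-ranked set picked for dose follow-up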
NADH coupling: blocks coupling enzymes of NAD/NADH assays; actives 0.02% (n = 65,000); coupled PK/LDH NADH assays, four targets; IC50, µM (highest dose often 10 µM), for inactives: top-dose inhibition; AID 774;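 active means single-dose screening hits from any of four coupled enzyme assays that gave an IC50 when retested across doses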;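 further: the DPM-DC format reads NADH fluorescence rather than 340 nm absorbance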
Numbers without * were called inactive; i = inactive; · = no result given; + = active, no number.

SMILES | Abs 340nm | DPM-DC inhibit | Autofluor 339 | PMK inhibit | MK inhibit | NADH coupling
Cc1cc(N2C(=O)C3C4C=CC(C4)C3C2=O)ccc1Br (stereo not given) | 0.99 | i | 1.01 | 15.0 | 13.0 | 3.0%
Cc1ccccc1CS(=O)(=O)CCC(=O)N1CCN(c2ccc(N3CCOCC3)nn2)CC1 | 0.98 | · | 3.42* | 14.0 | 2.0 | 5.0%
COCCNc1oc(-c2ccccc2Cl)nc1C#N | 1.06 | i | 1.67 | 6.0 | 5.0 | 8.0%
COc1ccc(NC(=O)c2ccco2)cc1NC(=O)c1cc2ccccc2o1 | 1.08 | i | 1.2 | 16.0 | 2.0 | 7.0%
COc1ccc2c3c(c(=O)oc2c1OCC(N)=O)CCCC3 | 1.02 | · | 2.47* | 0.0 | 10.0 | 2.0%
O=C(CSc1nnc2ccccn12)NC(=O)NC1CCCCC1 | 1.01 | i | 1.1 | 19.0 | 5.0 | 8.0%
N#Cc1cc2c(nc1SCC(=O)Nc1nccs1)CCCCC2 | 1 | i | 1.76 | 0.0 | 7.0 | 5.0%
COCCN(CCOC)C(=O)c1c[nH]c2ccc(S(=O)(=O)N(C)c3ccc(F)cc3)cc2c1=O | 1.04 | i | 2.33* | 18.0 | 1.0 | 10.0%
N#CC1=C2C=CC=CN2CC1=O | 1.04 | · | 2.26* | 9.0 | 6.0 | 8.0%
COc1ccc(C(=O)NCCn2ccc3ccccc32)cc1 | 0.99 | i | 1.03 | 9.0 | 9.0 | 3.0%
Nc1nnc(Cc2ccc(Cl)c(Cl)c2)s1 | 1.02 | i | 1.07 | 0.0 | 2.0 | 1.0%
CCc1ccc(C2C3=C(CC(C)(C)CC3=O)Nc3c2c(=O)[nH]c2nc(C)nn32)cc1 (stereo not given) | 1.08 | · | 3.42* | 0.0 | 0.0 | 0.0%
CCCc1cc(C(=O)Nc2cc(OC)c(Cl)cc2OC)no1 | 1.03 | i | 1.15 | 2.0 | 4.0 | 2.0%
COc1ccc2cc(CN(Cc3cccnc3)Cc3nnnn3Cc3ccccc3)c(=O)[nH]c2c1 | 1.12 | i | 1.25 | 13.0 | 9.0 | 9.0%
N#Cc1nc(-c2cccs2)oc1N1CCOCC1 | 1.09 | · | 2.29* | 0.0 | 6.0 | 3.0%
CCC(C)N1CC23C=CC(O2)C(C(=O)OCc2ccccc2)C3C1=O (stereo not given) | 0.97 | i | 1.14 | 5.0 | 3.0 | 3.0%
COc1ccc(C(=O)c2coc3ccc(O)c(CN4CCOCC4)c23)cc1 | 1.04 | i | 1.04 | 1.0 | 6.0 | 2.0%
CCCCc1cc(=O)oc2cc(C)cc(OCC(=O)O)c12 | 1.09 | · | 3.82* | 4.0 | 8.0 | 6.0%
CCN(CC)C(=O)CSC1=C(C#N)C(c2cccs2)C=C(C)N1 (stereo not given) | 1.05 | i | 1.08 | 0.0 | 12.0 | 7.0%
Cc1c(-c2ccccc2)c(P(=O)(N2CCOCC2)N2CCOCC2)c2ccccn12 | 1.04 | · | 5* | 12.0 | 0.0 | 6.0%
CCOC(=O)c1c(C)[nH]c(C(=O)COC(=O)c2ccccc2NC(=O)c2ccco2)c1C | 1.09 | + | 3.37* | 15.0 | 0.0 | 19.0%
COC(=O)c1ccccc1NC1OC(=O)c2ccccc21 (stereo not given) | 1.07 | i | 3* | 8.0 | 0.0 | 12.0%
Cc1cccc(C)c1-n1nnnc1S(=O)(=O)Cc1ccccc1Cl | 1.04 | i | 1.12 | 0.0 | 7.0 | 2.0%
COc1ccccc1NC(=O)c1ccc(Br)o1 | 1.05 | i | 1.01 | 3.0 | 0.0 | 3.0%
CN1CCc2c(sc3c2C(=O)NC(c2ccccn2)N3)C1 (stereo not given) | 1.04 | i | 2.41* | 15.0 | 3.0 | 12.0%
SMILES | Abs 340nm | DPM-DC inhibit | Autofluor 339 | PMK inhibit | MK inhibit | NADH coupling
COc1ccc(S(=O)(=O)N2CCSC2c2ccc(N)cc2)cc1 (stereo not given) | 0.99 | i | 1.05 | 15.0 | 1.0 | 5.0%
CCCC(c1nnnn1C1CCCC1)N1CCN(c2ccccc2F)CC1 (stereo not given) | 0.99 | i | 1.01 | 11.0 | 0.0 | 4.0%
COC(=O)C(C)Oc1ccc2c3c(c(=O)oc2c1)CCCCC3 (stereo not given) | 1.02 | · | 2.96* | 2.0 | 0.0 | 1.0%
COc1ccc(-n2nnc3c(SCC(=O)N4CCN(c5ccccc5)CC4)ncnc32)cc1 | 0.99 | i | 1.09 | 9.0 | 5.0 | 5.0%
CCOc1cc(C2C(C(=O)OCC(C)C)=C(C)N=C3SCCC(=O)N32)ccc1OC(C)=O (stereo not given) | 1.06 | i | 1.05 | 19.0 | 0.0 | 7.0%
Cc1cc(NC(=O)C2(c3ccccc3)CCCC2)no1 | 1.01 | i | 1.07 | 7.0 | 8.0 | 5.0%
COc1ccc(OC)c(N2C(=O)CC(C(C)c3ccccc3)C2=O)c1 (stereo not given) | 1.03 | i | 1.07 | 8.0 | 0.0 | 3.0%
COc1ccc(NC(C)=O)cc1NC(=O)CSc1nc2ncccc2[nH]1 | 1.01 | i | 1.09 | 9.0 | 10.0 | 6.0%
CCOC(=O)c1sc(NC(=O)c2ccc(CC)s2)nc1C | 1.09 | · | 3.29* | 3.0 | 0.0 | 2.0%
COc1ccccc1-c1nc(C#N)c(N2CCC(Cc3ccccc3)CC2)o1 | 1.04 | · | 3.91* | 11.0 | 12.0 | 12.0%
CN(C)c1ccc(NC(=O)c2cc3c(=O)n4ccccc4nc3n2C)cc1 | 1.03 | i | 1.66 | 7.0 | 8.0 | 6.0%
CC(=O)NCCn1c(SCc2cc(=O)n3cc(Cl)ccc3n2)nc2ccccc2c1=O | 1.14 | + | 2.13* | 13.0 | 7.0 | 18.0%
CCOC(=O)CNC(=O)c1cnn2cccnc12 | 1.07 | i | 2.27* | 4.0 | 17.0 | 13.0%
NC(=O)c1nc(C2CCCCC2)nc2c1[nH]c(=O)n2-c1ccc(F)cc1 | 1.04 | · | 2.12* | 7.0 | 4.0 | 6.0%
Cc1nn(-c2ccccc2)c2c1C(O)n1c(nc3ccccc31)S2 (stereo not given) | 1 | i | 1.03 | 10.0 | + | 6.0%
Cc1ccc(-c2oc3ccccc3c(=O)c2O)cc1 | 1.02 | i | 1.36 | 8.0 | 7.0 | 3.0%
COc1ccc(-c2nc(C#N)c(NCc3ccccc3Cl)o2)cc1 | 1.1 | i | 3.06* | 0.0 | 3.0 | 1.0%
CCc1cc2c(=O)c(Oc3ccccc3F)c(C)oc2c(CN(C)C)c1O | 1.19 | · | 2.22* | 23.0 | 2.0 | 13.0%
CCOCCCNC(=O)C1CCN(S(=O)(=O)N(CC(C)C)CC(C)C)CC1 | 0.96 | i | 1.02 | 26.0* | 0.0 | 4.0%
CCOc1ccccc1C(=O)NCC(=O)OCC(=O)c1ccc2c(c1)OCCO2 | 1 | i | 1.11 | 26.0* | 0.0 | 9.0%
CCOC(=O)CNC(=O)Nc1nnc(-c2ccc(OCC)cc2)o1 | 1 | i | 1.47 | 28.0* | 4.0 | 7.0%
Cc1ccc2cc(C#N)c(N3CCCN(C(=O)C4CCCO4)CC3)nc2c1C (stereo not given) | 0.99 | i | 2.36* | 10.0 | 7.0 | 11.0%
O=C(c1nc2nc(-c3ccccc3)cc(C(F)(F)F)n2n1)N1CCOCC1 | 1.09 | i | 1.49 | 20.0 | 0.0 | 10.0%
